Experimental data published in PubChem BioAssay (NCI).
The panel holds about 79,000 compounds, 15% with a hit somewhere; the sample as a whole holds those more often. Activity calls are given as the source filed them. No stated cut-off is given here; in the data, active means growth inhibition above about 70%; inactive means the rest.

Assay: NCI Yeast Anticancer Drug Screen. Data for the mgt1 strain (AID 153)
Settings: S. cerevisiae mgt1 mutant growth inhibition, active compounds read high
Protocol: Growth inhibition of yeast strains with defined genetic alterations is measured as a screen for potential anti-cancer activity. Selected strains with alterations in DNA damage repair or cell cycle control were exposed to compounds and growth inhibition was measured relative to vehicle treated controls. The strain used in this assay is mgt1

Measured: growth inhibition

Cc1ccc(Cl)c2c(=O)c3ccccc3[nH]c12
inactive: at 1.2 µM -2% | at 3.7 µM -1% | at 11.0 µM 0% | at 33.0 µM 0% | at 100.0 µM 7%

CCCCCCCCCCCCOC1C(COCCN2CCCC2)OC2OC(C)(C)OC21 (stereo not given)
inactive: at 1.2 µM 3% | at 3.7 µM 2%
active: at 11.0 µM 97% | at 33.0 µM 98% | at 100.0 µM 98%

CN(C)c1ccc(/C=C/c2ccnc3ccc4ccccc4c23)cc1
inactive: at 1.2 µM -3% | at 3.7 µM -2% | at 11.0 µM 45% | at 33.0 µM 69% | at 100.0 µM 58%

c1cc2ccc3cc4ncccc4c4ccc(c1)c2c34
active: at 33.0 µM 76% | at 100.0 µM 84%
inactive: at 1.2 µM -2% | at 3.7 µM -1% | at 11.0 µM 11%

CCCCCCCCCCCCCCCCOCC(Cl)COP(=O)(O)OP(=O)(O)OCC1OC(n2cnc3c(N)ncnc32)C(O)C1O (stereo not given)
inactive: at 1.2 µM 15% | at 3.7 µM 14% | at 11.0 µM 55% | at 33.0 µM 68%
active: at 100.0 µM 85%

Nc1ccc2cc(Br)c3ccccc3c2c1
inactive: at 1.2 µM -1% | at 3.7 µM -3% | at 11.0 µM -1% | at 33.0 µM -1% | at 100.0 µM -3%

CCOc1ccc2ccc3cccnc3c2n1
inactive: at 1.2 µM -4% | at 3.7 µM 8% | at 11.0 µM -10% | at 33.0 µM 34% | at 100.0 µM 68%

CC1=Cc2ccc(C)cc2C(=O)C1=O
inactive: at 1.2 µM 27% | at 3.7 µM 42% | at 11.0 µM 60%
active: at 33.0 µM 100% | at 100.0 µM 99%
